# Results reported in PubChem BioAssay (NCATS).
# Inconclusive results are not listed. Active and inactive are the calls of the source. The call rests on the fitted dose curve; in most records, active means well fitted cell-killing curve with a large enough effect; inconclusive means small, poorly fitted or top-dose-only effect, or effect the other way; inactive means no such curve, though single readings can be large or run the other way.
# Experiment: Quantitative High-Throughput drug screen in 47 multiple myeloma cell lines against the NCATS MIPE library collection: Karpas417_ECACC cell viability assay (AID 1918961)
# Conditions: Karpas417 myeloma viability, CellTiter-Glo ATP luminescence, 48 h; viability (% of DMSO): at 45.8 µM (top of the series)
# Source text: PI: Beverly A. Mock Ph.D.
# Laboratory of Cancer Biology and Genetics,
# Center for Cancer Research, National Cancer Institute,
# National Institute of Health, Bethesda, Maryland
# Drug resistance and disease progression are common in multiple myeloma (MM) patients, underscoring the need for new therapeutic combinations. […] We hypothesized that effective combinations would reduce MYC expression and enhance p16 activity. […] These preclinical data identify potentially useful drug combinations for evaluation in drug-resistant MM and reveal potential mechanisms of combined drug sensitivity.
# Described herein is the primary MIPE qHTS used to cherrypick compounds. Validated compounds were then further tested for potential synergistic activiy.
# [1] Peat TJ, Gaikwad SM, Dubois W, Gyabaah-Kessie N, Zhang S, Gorjifard S, Phyo Z, Andres M, Hughitt VK, Simpson RM, Miller MA, Girvin AT, Taylor A, Williams D, D'Antonio N, Zhang Y, Rajagopalan A, Flietner E, Wilson K, Zhang X, Shinn P, Klumpp-Thomas C, McKnight C, Itkin Z, Chen L, Kazandijian D, Zhang J, Michalowski AM, Simmons JK, Keats J, Thomas CJ, Mock BA. Drug combinations identified by high-throughput screening promote cell cycle transition and upregulate Smad pathways in myeloma. Cancer Lett. 2023 Aug 1;568:216284. doi: 10.1016/j.canlet.2023.216284. Epub 2023 Jun 24. PMID: 37356470; PMCID: PMC10408729.
# SEQUENCE No. (e.g., 1, 2, 3, etc.); […] (e.g., Cells, Incubation, Reagent, etc.); VALUE and DESCRIPTION.
# 1; Cells; 5 uL; white, solid bottom 1536-well Greiner assay plate.
# 2; Compounds; 23 nL; Kalypsis pin tool (Wako USA) equipped with a 1536-well pin head to transfer to the assay plates.
# 3; Incubation; 48 hours; 37C incubation.
# 4; Reagent;5uL; CellTiter Glo (Promega).
# 5; Detector; 425V; Luminescence; Viewlux PerkinElmer.
# NOTES (numbers refer to Sequence numbers above)
# 1. The cell-based screening methods employed in this study were like those previously published. Briefly, the corresponding myeloma cell lines were screened in 1,536-well plates with 500 cells, 5-uL per well for inhibition of cell viability (assessed by measuring ATP levels with CellTiterGlo).
# 2. NCATS MIPE 4.0 library of approved and investigational drugs were added using the Kalypsis pin tool. Wells treated with DMSO only for 100% viability and media only wells for 0% viability were used as controls.
# 3. The assay plates were covered and incubated for 48 hours in a 37C, 5% CO2 incubator with controlled humidity.
# 4. After 48 hours, CellTilter-GloTM luminescent substrate mix (Promega) reagent was added to the assay plate and plates we incubated for 5 min at room temperature.
# 5. Signal was measured as median relative luminescence units on a ViewLux (PerkinElmer) multiplate reader.
# [1] Heske CM, Davis MI, Baumgart JT, Wilson K, Gormally MV, Chen L, Zhang X, Ceribelli M, Duveau DY, Guha R, Ferrer M, Arnaldez FI, Ji J, Tran HL, Zhang Y, Mendoza A, Helman LJ, Thomas CJ. Matrix Screen Identifies Synergistic Combination of PARP Inhibitors and Nicotinamide Phosphoribosyltransferase (NAMPT) Inhibitors in Ewing Sarcoma. Clin Cancer Res. 2017 Dec 1;23(23):7301-7311. doi: 10.1158/1078-0432.CCR-17-1121. Epub 2017 Sep 12. PMID: 28899971; PMCID: PMC6636827.
# Potency means the concentration at half of the fitted maximal effect.
Structure (SMILES),viability (% of DMSO),Potency
Cc1ccc2c(c1)c1c(n2CCc2ccc(C)nc2)CCN(C)C1,95.8% (inactive),–
OCCn1cc(-c2ccc3c(c2)CCC3=NO)c(-c2ccncc2)n1,–,8330 nM (active)
Cc1nc(NC(=O)N2CCC[C@@H]2C(N)=O)sc1-c1csc(C(C)(C)C)n1,–,1050 nM (active)
Cc1cccc(-c2[nH]c(C(C)(C)C)nc2-c2ccc3c(c2)OCO3)n1,–,1660 nM (active)
CCNC(=O)[C@H]1O[C@@H](n2cnc3c(N)nc(NCCc4ccc(CCC(=O)O)cc4)nc32)[C@H](O)[C@H]1O,–,29.6 nM (active)
NS(=O)(=O)c1ccc(Nc2nc(OCC3CCCCC3)c3[nH]cnc3n2)cc1,–,14800 nM (active)
CCCCOCCOc1nc(-c2ccc(C(=O)O)c(F)c2)sc1C,197% (inactive),–
CC(C)C[C@@H](N)[C@H](O)C(=O)N[C@H](C(=O)N[C@H](C(=O)N[C@@H](CC(=O)O)C(=O)O)C(C)C)C(C)C,241% (inactive),–
COc1nccc(-c2c(-c3ccc(F)cc3)ncn2C2CCC(O)CC2)n1 (stereo not given),–,4690 nM (active)
CN(C)CCOc1cc(-c2cn[nH]c2)ccc1NC(=O)C1COc2ccccc2O1 (stereo not given),64.1% (active),–
O=c1[nH]c(=O)n([C@H]2C[C@@H](O)[C@@H](CO)O2)cc1I,106% (inactive),–
NS(=O)(=O)c1cc(Cl)c(Cl)c(S(N)(=O)=O)c1,198% (inactive),–
N#CC1(c2cccc(C(=O)Nc3cc(Oc4ccc5nc(NC(=O)C6CC6)sc5n4)ccc3F)c2Cl)CC1,–,187 nM (active)
CC(=O)Nc1cccc(-n2c(=O)n(C3CC3)c(=O)c3c(Nc4ccc(I)cc4F)n(C)c(=O)c(C)c32)c1,–,66.2 nM (active)
OC[C@H]1O[C@@H](O[C@H]2[C@@H](O)[C@@](O)(CO)O[C@@H]2CO)[C@H](O)[C@@H](O)[C@@H]1O,90.4% (inactive),–
CCC=CC[C@H]1C(=O)CC[C@@H]1CC(=O)OC,218% (inactive),–
COC(=O)N1CCN(Cc2cccc(NC(=O)Nc3ccc(C)nc3)c2F)CC1,–,4.7 nM (active)
CNC(=O)c1cc(Oc2ccc(NC(=O)Nc3ccc(Cl)c(C(F)(F)F)c3)c(F)c2)ccn1,–,4690 nM (active)
C[C@@H]1C[C@H]2[C@@H]3CCC4=CC(=O)C=C[C@]4(C)[C@@]3(F)[C@@H](O)C[C@]2(C)[C@@]1(O)C(=O)CO,–,41.8 nM (active)
Cc1cc(CS(=O)(=O)c2ccccc2)cc(OCc2ccc(CN3CCC[C@H]3CO)cc2)c1,–,3720 nM (active)

Structure (SMILES),viability (% of DMSO),Potency
COc1cc2nc(-c3cc(F)ccc3O)nc(N[C@@H]3CNC[C@@H]3C(C)(C)O)c2cc1OC,–,118 nM (active)
CC(C)Oc1cc(Nc2nc(N[C@@H](C)c3ccc(F)cn3)ncc2Cl)[nH]n1,–,2640 nM (active)
CC1=C(CC(=O)O)c2cc(F)ccc2C1=Cc1ccc(S(C)=O)cc1 (stereo not given),–,14800 nM (active)
CC(=O)OCC(=O)[C@@]1(O)CC[C@H]2[C@@H]3CCC4=CC(=O)C=C[C@]4(C)[C@@H]3[C@@H](O)C[C@@]21C,204% (inactive),–
O=C(Nc1ncc(SCCN2CCCC2)s1)[C@]1(c2ccc(S(=O)(=O)C3CC3)cc2)C[C@@H]1C1CCCCC1,–,10500 nM (active)
O=C(O)C1=CO[C@@H](O[C@@H]2O[C@H](CO)[C@H](O)[C@H](O)[C@H]2O)[C@@H]2C(CO)=CC[C@H]12,225% (inactive),–
COC(=O)Nc1ccc(-c2nc(N3CCOCC3)c3cnn(C4CCN(C(=O)OC)CC4)c3n2)cc1,–,59 nM (active)
COc1ccc(-c2cc3nccn3c(Nc3ncccc3C(N)=O)n2)cc1OC,–,166 nM (active)
Nc1ncnc2c1ncn2[C@@H]1O[C@H](CO)[C@@H](O)[C@@H]1O,–,118 nM (active)
C[C@@H]1O[C@@H](O[C@H]2CC[C@@]3(C)[C@H](CC[C@@H]4[C@H]3C[C@@H](O)[C@]3(C)[C@@H](C5=CC(=O)OC5)CC[C@]43O)C2)C[C@H](O)[C@@H]1O[C@H]1C[C@H](O)[C@H](O[C@H]2C[C@H](O)[C@@H](O)[C@@H](C)O2)[C@H](C)O1 (stereo in doubt),–,152 nM (active)
O=c1[nH]nc(OCCCc2ccc(Cl)cc2)c(NCc2cccnc2)c1Br,–,4690 nM (active)
N#CC(=C1Nc2ccccc2S1)c1ccnc(OCc2ccc(CN3CCOCC3)cc2)n1,–,5.9 nM (active)
C[C@H]1[C@H](O)O[C@@H]2O[C@@]3(C)CC[C@@H]4[C@H](C)CC[C@@H]1[C@@]24OO3,–,2090 nM (active)
CC(C)(C)c1nc(-c2cccc(NS(=O)(=O)c3c(F)cccc3F)c2F)c(-c2ccnc(N)n2)s1,–,5900 nM (active)
Cc1c(-c2cccc3c(CCCOc4cccc5ccccc45)c(C(=O)O)n(Cc4cccnc4)c23)c(COc2ccc(N3CCN([S+](=O)([O-])N(C)C)CC3)cc2)nn1C,124% (inactive),–
O=C(O)CCNc1cc(N2CCc3ccccc3CC2)nc(-c2ccccn2)n1,84.5% (inactive),–
CCC(=O)OCC(=O)[C@@]1(OC(=O)CC)[C@@H](C)C[C@@H]2[C@H]3CCC4=CC(=O)C=C[C@]4(C)[C@@]3(F)[C@@H](O)C[C@@]21C,–,93.5 nM (active)
CC(C)CNc1ccnc(NCc2csc(-c3ccccc3)n2)n1,–,16600 nM (active)
NC(=O)c1nnn(Cc2cc(Cl)c(C(=O)c3ccc(Cl)cc3)c(Cl)c2)c1N,147% (inactive),–
CCNC(=O)CCCC=CC[C@@H]1[C@H](C=CC(O)CCc2ccccc2)[C@@H](O)C[C@@H]1O (stereo not given in full),134% (inactive),–
